Whole data set: some 33,000 sequences, median “E-score (-0.5 to 0.5)” near -0.016, cut for the highest 2% near 0.31. Only a selection was taken, and the highest values are over-represented in it overall.
Biological target: Cst6 (UniProt P40535)
Assay: PBM E-score (8-mer binding enrichment) (E-score (-0.5 to 0.5)); higher = stronger / more preferred TF binding
Settings: protein concentration: 200 nM; construct: GST-DNA-binding domain
Protocol: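 Universal 'all 10-mer' protein binding microarrays (Agilent AMADID 015681) probed with GST-tagged S. cerevisiae TFs (full-length or DBD) made by in vitro transcription/translation (PURExpress), about 100-200 nM. Bound TF was detected with fluorescent anti-GST. Each ungapped 8-mer (which stands for itself and its reverse complement) is scored by the PBM enrichment score (E-score), a modified Wilcoxon-Mann-Whitney statistic from -0.5 to +0.5, computed with the Universal PBM Analysis Suite. Scale: above 0.35 generally sequence-specific binding.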

Sequence of UniProt P40535 (P40535 whole entry): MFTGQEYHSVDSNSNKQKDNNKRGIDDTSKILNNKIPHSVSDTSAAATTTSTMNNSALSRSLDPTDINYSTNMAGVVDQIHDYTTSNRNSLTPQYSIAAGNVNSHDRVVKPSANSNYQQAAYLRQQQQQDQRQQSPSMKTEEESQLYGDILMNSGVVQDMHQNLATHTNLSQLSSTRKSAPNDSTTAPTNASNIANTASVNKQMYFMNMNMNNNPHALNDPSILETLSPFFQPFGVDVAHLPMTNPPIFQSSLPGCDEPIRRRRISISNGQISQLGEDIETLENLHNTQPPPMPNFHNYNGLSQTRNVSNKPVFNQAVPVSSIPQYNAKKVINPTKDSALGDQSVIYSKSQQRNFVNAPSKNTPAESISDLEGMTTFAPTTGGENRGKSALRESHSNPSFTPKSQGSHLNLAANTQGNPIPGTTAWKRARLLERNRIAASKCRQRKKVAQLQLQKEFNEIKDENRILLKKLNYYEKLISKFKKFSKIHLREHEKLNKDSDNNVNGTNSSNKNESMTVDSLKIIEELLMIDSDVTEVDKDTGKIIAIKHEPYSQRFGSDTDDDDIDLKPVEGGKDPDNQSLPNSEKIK

Sequence | PBM E-score
ACGTCGAG | -0.115
AATTATCC | 0.188
GAAAAAAA | 0.258
AATATTGC | 0.257
GGCGTAAC | -0.0656
AGGCTGGC | -0.195
CTTCTTAC | -0.0252
AGTGCGTC | 0.104
ATATTCGA | -0.111
CTCATGAC | 0.335
CGCCGTGC | 0.344
CGTATTTA | 0.358
TATGATGA | 0.337
AAGGGACT | -0.229
GAGATTAC | 0.312
CAAATTAA | 0.224
ACGTAACT | 0.413
CGGCTAGA | -0.038
ATTGATTC | 0.178
ATTCTTAC | 0.315
ACGGCACC | 0.391
TAATATGA | 0.305
GACAGAAC | 0.0521
ACGAGTAA | 0.141
ATCCCTCG | -0.263
ATATGCAC | 0.0769

Sequence | PBM E-score
AGGTGACC | 0.046
GAGCACCA | -0.219
GCTCGGCA | -0.0691
CCTTACCA | -0.119
CTAAAGAG | -0.0139
CTTGCGGC | -0.0317
CCGTCAAG | -0.129
GATCACTA | 0.0963
CGATTGAG | -0.0697
GCAATGAC | 0.3
CGACATCG | -0.122
CATGATGA | 0.342
TAAGATAA | 0.159
AACGCACG | 0.179
ACCATCTA | -0.207
GGCCTGAA | -0.122
AAATGATC | 0.0366
AGGGCACT | -0.0161
AGGGGCCC | -0.101
ATTAAATG | 0.315
GCGCGGCA | 0.264
ACTATATG | 0.0805
TAACCTAA | 0.158
ACACGTCA | 0.481
CCGGCGCC | 0.14
GCGATGAA | 0.0225

Sequence | PBM E-score
ACATCCCC | -0.119
ACAATTAC | 0.249
GAGGATTA | -0.125
ACAATTAT | 0.289
ACTGCGTC | 0.147
GAGCAGGA | -0.154
TGTCATAA | 0.323
AAGTAAGC | 0.0657
ATAATAAC | 0.205
GAGTATGA | 0.169
CTCGTCAG | 0.127
TATAGTAA | 0.161
CAGAACGG | -0.0224
ATATTAAA | 0.355
TGCGTCCA | -0.0683
GCTGGTCC | -0.241
CAGGCTAC | -0.249
AGGGCATC | -0.0843
ACTATGAC | 0.264
CCATGACA | 0.271
AGCTGCGA | -0.198
AAATACAA | 0.321
ATCGCCTA | -0.115
AGCGCGTA | 0.177
CAGCTCTC | -0.172
CCAGTTCA | 0.0369

Sequence | PBM E-score
GATGTCAA | 0.245
AGCCGTGC | 0.24
CGCCGCGC | 0.357
AGTATTTA | 0.171
ATTAAATA | 0.267
GAGTTTGC | -0.0936
AATATAAT | 0.156
CTGACGAC | 0.216
CATTTCCA | 0.143
ACGTAATG | 0.476
TCTGTCAA | 0.111
CCAGTGCA | -0.185
AACTGTGT | 0.0284
ACATCCAA | 0.131
CCGCCGCA | 0.0944
AGTAATAG | 0.211
GTCCCATA | -0.14
AGCTTCGC | -0.134
ATAAATAG | 0.135
CAATGACG | 0.469
CGACGACA | -0.054
CTGCCGTA | 0.0163
ATATTTAC | 0.175
TTCACCAA | 0.124
ATGACCTA | 0.346
CCCGTCAC | 0.2

Sequence | PBM E-score
ACGGGACA | -0.177
AGTCACCA | 0.0433
CCGTAAGG | -0.113
ACCCACGT | 0.0287
ACGATGAA | 0.154
CTGACGCC | 0.119
CAATATTA | 0.215
CTCACCTC | 0.0122
GTCATAGA | 0.411
AGAACAAA | 0.34
CAATGGCC | -0.314
GCGTCACC | 0.448
TCGTAAGA | 0.00239
CCCTAGGA | -0.295
CATGAGGG | -0.142
AATTGCGT | 0.315
CGTCTACC | -0.0234
ACGATGCA | -0.00326
GCCCACGC | -0.238
ATCACGTG | 0.135
CGGTATGC | -0.111
GTCACCAC | 0.373
ACTCATAG | 0.152
CCGTAATC | 0.0889
AAGCCTGT | -0.0963
AACGGTTG | 0.0747

Sequence | PBM E-score
AGCTTTAA | 0.127
CCGTCGAA | 0.0203
ATCAAGTC | 0.0221
CAGCCCAC | -0.191
AGTTGCGA | 0.0793
CATTGCGC | 0.0683
CACCTCGG | 0.02
ATTAAATC | 0.212
CATCATTA | 0.327
AGTGCAGC | -0.108
CTTGATGA | 0.24
ATAATTAC | 0.349
ATGCCGTG | 0.283
ATGTAAAT | 0.309
ATGTAAAA | 0.144
CATGACAG | 0.118
AACGGCAA | 0.251
CAGGTTAG | -0.116
TTAATAAA | 0.307
GATGACGA | 0.463
ATCTATCA | 0.128
ACTCGTCA | 0.351
GCGTCAAC | 0.335
CCGTATGC | 0.0167
GAGTCATA | 0.144
CACACGGC | 0.293

Sequence | PBM E-score
AAGACGCG | -0.111
AAATAATG | 0.312
GGGAGTCA | -0.153
CTATCATA | 0.14
GGGAAAAC | -0.0343
CCGATGTA | -0.0196
ACCGTGCC | 0.0391
ACGTAATA | 0.482
CTAGGATA | -0.125
GGAAATGA | 0.195
ATTCCAAA | 0.118
TCACGTAA | 0.415
AGGCGACT | -0.103
ATGAACTG | 0.12
CAATGACC | 0.148
CCTGTGGC | -0.117
CGTCACTA | 0.459
ACGATTCT | 0.039
AACGTCCC | -0.173
ATGACGTA | 0.498
GGACGTGA | -0.0809
TCCGACGA | -0.0151
CGCCTCAC | 0.135
CATCTAGA | 0.019
CGTGTGAG | 0.0162
TAGTCACA | 0.0725

Sequence | PBM E-score
AGATATCA | 0.198
ATACGTAT | 0.376
ATATAAAC | 0.295
AAAACATG | 0.114
CGGGGCTC | -0.307
CCGCGTCC | 0.099
CAGCGTGA | 0.0151
CAGACGTA | 0.0968
GTACGTAC | 0.0996
TGTGGAAA | 0.186
CGAGGACG | -0.269
CGTCAACG | 0.344
AAATAAAA | 0.186
CGCCTCAG | 0.00359
ATCATCAG | 0.259
GAACAAAA | 0.186
AAGTACCC | -0.275
AGTACGTC | 0.205
ACCTCAGT | 0.013
ATGTAATC | 0.299
CGTCATAG | 0.468
ACCATGAC | 0.395
CGCGCGGC | 0.378
ATGTTGGC | -0.0418
CAGGACAA | 0.0953
CATACTCC | 0.0426

Sequence | PBM E-score
GAGCTAAA | -0.0615
TCCCGTCA | 0.0641
CTAATATA | 0.302
AGCGGAAT | -0.0286
AGCGGCGC | 0.107
TGTCACAA | 0.254
CCACGGCG | 0.309
AACAATAA | 0.204
CAACCACC | -0.251
ACTACACA | 0.17
CGATGAGA | -0.048
AATAATTA | 0.325
TAATGCCA | 0.197
CCGATCTA | -0.27
ACCTGCTA | -0.0708
ATCTAGGA | -0.0727
AGTCTCCC | -0.308
CAATATCA | 0.126

Reference: the supplement of paper PMC3334620
